Source: the supplement of paper PMC10849652
Of roughly 7,900 targets only a part is listed; those with a hit were picked by preference. About 0.6% of all pairs of compound and target were hits.

Columns and labels:
Experiment in all cases: log2 fold change, soluble protein after heating vs DMSO (PISA); higher = thermal stabilisation; K562 cells, 10 uM, 30 min; active = over 0.2 and 3.5 SD of the protein, either way, in both replicates (recomputed)
[1] = compound: COC1=CC=C(C=C1)CN2C=CC3=C2C=C(C=C3)C(=O)NO
Summary of the method: (§1)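 Values are thermal stability changes relative to control samples and are taken from duplicates. They are stated as log2 fold changes. Before quantification by TMTpro 16plex LC-MS/MS with equalised channel sums, K562 cells at 2×10^6 cells/mL were treated with 10 μM compound for 30 min, heated in aliquots for 3 min across 48°C-58°C, pooled, extracted in PBS with 0.5% NP-40 at 4°C, and centrifuged at 21,000xg for 90 min to give the soluble supernatant.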

filanesib = compound: CON(C)C(=O)N1N=C(c2cc(F)ccc2F)S[C@@]1(CCCN)c1ccccc1 [filanesib]
Summary of the method: as §1

zotarolimus = compound: CO[C@H]1C[C@@H]2CC[C@@H](C)[C@@](O)(O2)C(=O)C(=O)N2CCCC[C@H]2C(=O)O[C@H]([C@H](C)C[C@@H]2CC[C@H](n3cnnn3)[C@H](OC)C2)CC(=O)[C@H](C)/C=C(\C)[C@@H](O)[C@@H](OC)C(=O)[C@H](C)C[C@H](C)/C=C/C=C/C=C/1C [zotarolimus]
Summary of the method: as §1

idasanutlin = compound: COc1cc(C(=O)O)ccc1NC(=O)[C@@H]1N[C@@H](CC(C)(C)C)[C@](C#N)(c2ccc(Cl)cc2F)[C@H]1c1cccc(Cl)c1F [idasanutlin]
Summary of the method: as §1

alisertib = compound: COc1cc(Nc2ncc3c(n2)-c2ccc(Cl)cc2C(c2c(F)cccc2OC)=NC3)ccc1C(=O)O [alisertib]
Summary of the method: as §1

[2] = compound: COc1cc2nc(-c3cc(F)ccc3O)nc(N[C@@H]3CNC[C@H]3C(C)(C)O)c2cc1OC
Summary of the method: as §1

gefitinib = compound: COc1cc2ncnc(Nc3ccc(F)c(Cl)c3)c2cc1OCCCN1CCOCC1 [gefitinib]
Summary of the method: as §1

[3] = compound: COc1cccc2cc(-c3nc([C@H]4CC[C@H](C(=O)O)CC4)n4ncnc(N)c34)[nH]c12
Summary of the method: as §1

lapatinib = compound: CS(=O)(=O)CCNCc1ccc(-c2ccc3ncnc(Nc4ccc(OCc5cccc(F)c5)c(Cl)c4)c3c2)o1 [lapatinib]
Summary of the method: as §1

pictilisib = compound: CS(=O)(=O)N1CCN(Cc2cc3nc(-c4cccc5[nH]ncc45)nc(N4CCOCC4)c3s2)CC1 [pictilisib]
Summary of the method: as §1

[4] = compound: CS(=O)(=O)c1ccc(-c2cnc(N)c(C(=O)Nc3ccccc3)n2)cc1
Summary of the method: as §1

crizotinib = compound: C[C@@H](Oc1cc(-c2cnn(C3CCNCC3)c2)cnc1N)c1c(Cl)ccc(F)c1Cl [crizotinib]
Summary of the method: as §1

[5] = compound: C[C@@H]1COCCN1C2=NC(=NC(=C2)C3(CC3)S(=O)(=O)C)C4=C5C=CNC5=CC=C4
Summary of the method: as §1

[6] = compound: C[C@H](C1=CC=C(C=C1)C(=O)NC2=C3C=CNC3=NC=C2)N
Summary of the method: as §1

duvelisib = compound: C[C@H](Nc1ncnc2nc[nH]c12)c1cc2cccc(Cl)c2c(=O)n1-c1ccccc1 [duvelisib]
Summary of the method: as §1

gandotinib = compound: Cc1cc(Nc2cc(CN3CCOCC3)c3nc(C)c(Cc4ccc(Cl)cc4F)n3n2)n[nH]1 [gandotinib]
Summary of the method: as §1

tozasertib = compound: Cc1cc(Nc2cc(N3CCN(C)CC3)nc(Sc3ccc(NC(=O)C4CC4)cc3)n2)n[nH]1 [tozasertib]
Summary of the method: as §1

[7] = compound: Cc1cc(SCc2sc(-c3ccc(C(F)(F)F)cc3)nc2C)ccc1OCC(=O)O
Summary of the method: as §1

doramapimod = compound: Cc1ccc(-n2nc(C(C)(C)C)cc2NC(=O)Nc2ccc(OCCN3CCOCC3)c3ccccc23)cc1 [doramapimod]
Summary of the method: as §1

ispinesib = compound: Cc1ccc(C(=O)N(CCCN)[C@@H](c2nc3cc(Cl)ccc3c(=O)n2Cc2ccccc2)C(C)C)cc1 [ispinesib]
Summary of the method: as §1

Measured: log2 fold change

PRCP (UniProt P42785)
Chain of UniProt P42785 (P42785 whole entry, looked up): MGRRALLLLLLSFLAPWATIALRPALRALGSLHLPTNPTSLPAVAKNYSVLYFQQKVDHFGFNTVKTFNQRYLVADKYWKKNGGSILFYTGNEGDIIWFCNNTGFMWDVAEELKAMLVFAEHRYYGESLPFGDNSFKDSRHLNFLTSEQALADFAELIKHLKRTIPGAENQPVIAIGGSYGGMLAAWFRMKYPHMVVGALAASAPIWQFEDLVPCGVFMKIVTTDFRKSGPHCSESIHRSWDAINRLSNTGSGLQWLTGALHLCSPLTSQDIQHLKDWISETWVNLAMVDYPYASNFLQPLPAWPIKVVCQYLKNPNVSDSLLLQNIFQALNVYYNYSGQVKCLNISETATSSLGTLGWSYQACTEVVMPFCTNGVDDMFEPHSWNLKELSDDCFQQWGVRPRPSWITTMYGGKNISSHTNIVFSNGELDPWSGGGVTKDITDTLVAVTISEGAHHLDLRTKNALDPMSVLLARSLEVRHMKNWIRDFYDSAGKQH
inactive: [1] 0.009 | filanesib -0.038 | zotarolimus -0.007 | idasanutlin -0.055 | alisertib -0.013 | [2] -0.074 | gefitinib 0.029 | [3] 0.065 | lapatinib -0.014 | pictilisib 0.019 | [4] 0.012 | crizotinib -0.078 | [5] -0.088 | [6] -0.037 | duvelisib 0.045 | gandotinib 0.006 | tozasertib 0.036 | [7] -0.037 | doramapimod -0.034 | ispinesib -0.096

PDE2A (UniProt O00408)
Chain of UniProt O00408 (O00408 whole entry, looked up): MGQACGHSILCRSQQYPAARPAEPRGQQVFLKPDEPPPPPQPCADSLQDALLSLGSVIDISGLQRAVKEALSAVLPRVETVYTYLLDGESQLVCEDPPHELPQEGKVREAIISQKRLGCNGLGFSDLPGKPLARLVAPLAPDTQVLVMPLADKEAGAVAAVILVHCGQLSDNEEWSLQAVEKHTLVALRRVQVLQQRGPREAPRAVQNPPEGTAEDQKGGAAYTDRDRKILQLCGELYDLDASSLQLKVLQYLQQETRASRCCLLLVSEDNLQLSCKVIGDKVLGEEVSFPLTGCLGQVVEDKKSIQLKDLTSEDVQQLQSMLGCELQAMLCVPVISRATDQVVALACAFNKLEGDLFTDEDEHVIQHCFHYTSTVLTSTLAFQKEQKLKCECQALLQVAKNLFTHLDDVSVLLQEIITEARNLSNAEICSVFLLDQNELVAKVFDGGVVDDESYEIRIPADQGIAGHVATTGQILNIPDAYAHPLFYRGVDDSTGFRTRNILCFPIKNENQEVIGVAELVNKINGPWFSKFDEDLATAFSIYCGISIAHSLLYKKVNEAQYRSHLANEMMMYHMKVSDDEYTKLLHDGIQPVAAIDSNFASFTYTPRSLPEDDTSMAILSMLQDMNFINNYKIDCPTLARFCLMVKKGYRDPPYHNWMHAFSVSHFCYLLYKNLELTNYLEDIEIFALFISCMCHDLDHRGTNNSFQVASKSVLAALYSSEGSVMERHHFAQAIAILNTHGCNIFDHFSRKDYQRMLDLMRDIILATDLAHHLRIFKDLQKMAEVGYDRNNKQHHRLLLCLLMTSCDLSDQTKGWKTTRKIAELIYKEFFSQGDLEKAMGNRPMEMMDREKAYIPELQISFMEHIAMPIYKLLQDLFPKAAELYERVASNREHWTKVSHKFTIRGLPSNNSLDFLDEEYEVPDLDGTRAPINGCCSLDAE
inactive: [1] 0.172 | filanesib -0.118 | zotarolimus 0.001 | idasanutlin -0.089 | alisertib -0.053 | [2] 0.134 | gefitinib -0.004 | [3] 0.027 | lapatinib -0.014 | pictilisib 0.148 | [4] -0.064 | crizotinib 0.004 | [5] 0.223 | [6] -0.108 | duvelisib 0.034 | gandotinib 0.117 | tozasertib -0.105 | [7] 0.045 | doramapimod -0.026 | ispinesib -0.067

PRKCA (UniProt P17252)
inactive: [1] -0.005 | filanesib -0.066 | zotarolimus 0.008 | idasanutlin 0.01 | alisertib -0.019 | [2] 0.057 | gefitinib -0.002 | [3] 0.017 | lapatinib -0.027 | pictilisib 0.055 | [4] -0.023 | crizotinib -0.081 | [5] 0.044 | [6] -0.041 | duvelisib 0.158 | gandotinib -0.227 | tozasertib -0.052 | [7] 0.232 | doramapimod 0.01 | ispinesib -0.112

PIP4K2A (UniProt P48426)
Chain of UniProt P48426 (P48426 whole entry, looked up): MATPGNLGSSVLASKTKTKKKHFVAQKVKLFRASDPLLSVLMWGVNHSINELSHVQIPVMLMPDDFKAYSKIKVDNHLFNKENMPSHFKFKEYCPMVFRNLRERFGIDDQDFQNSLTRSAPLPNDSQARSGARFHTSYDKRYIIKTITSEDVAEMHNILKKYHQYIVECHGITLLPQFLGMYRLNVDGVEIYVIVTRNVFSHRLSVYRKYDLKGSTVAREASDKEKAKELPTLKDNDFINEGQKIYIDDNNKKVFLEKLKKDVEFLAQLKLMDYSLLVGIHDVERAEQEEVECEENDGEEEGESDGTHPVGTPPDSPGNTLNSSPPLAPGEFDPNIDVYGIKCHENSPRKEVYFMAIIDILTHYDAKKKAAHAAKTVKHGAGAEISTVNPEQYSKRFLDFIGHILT
active: [2] 0.379 | [4] 0.411
inactive: [1] 0.022 | filanesib 0.006 | zotarolimus -0.002 | idasanutlin -0.11 | alisertib -0.018 | gefitinib 0.017 | [3] 0.314 | lapatinib -0.054 | pictilisib 0.132 | crizotinib -0.032 | [5] 0.027 | [6] 0.013 | duvelisib -0.126 | gandotinib -0.084 | tozasertib -0.007 | [7] 0.042 | doramapimod 0.026 | ispinesib -0.052

POLR2G (UniProt P62487)
inactive: [1] 0.039 | filanesib -0.014 | zotarolimus -0.046 | idasanutlin -0.006 | alisertib -0.054 | [2] 0.127 | gefitinib 0.001 | [3] 0.106 | lapatinib -0.022 | pictilisib 0.109 | [4] 0.006 | crizotinib 0.257 | [5] 0.111 | [6] 0.125 | duvelisib 0.087 | gandotinib 0.191 | tozasertib -0.051 | [7] -0.026 | doramapimod -0.016 | ispinesib 0.035

POLD1 (UniProt P28340)
Chain of UniProt P28340 (P28340 whole entry, looked up): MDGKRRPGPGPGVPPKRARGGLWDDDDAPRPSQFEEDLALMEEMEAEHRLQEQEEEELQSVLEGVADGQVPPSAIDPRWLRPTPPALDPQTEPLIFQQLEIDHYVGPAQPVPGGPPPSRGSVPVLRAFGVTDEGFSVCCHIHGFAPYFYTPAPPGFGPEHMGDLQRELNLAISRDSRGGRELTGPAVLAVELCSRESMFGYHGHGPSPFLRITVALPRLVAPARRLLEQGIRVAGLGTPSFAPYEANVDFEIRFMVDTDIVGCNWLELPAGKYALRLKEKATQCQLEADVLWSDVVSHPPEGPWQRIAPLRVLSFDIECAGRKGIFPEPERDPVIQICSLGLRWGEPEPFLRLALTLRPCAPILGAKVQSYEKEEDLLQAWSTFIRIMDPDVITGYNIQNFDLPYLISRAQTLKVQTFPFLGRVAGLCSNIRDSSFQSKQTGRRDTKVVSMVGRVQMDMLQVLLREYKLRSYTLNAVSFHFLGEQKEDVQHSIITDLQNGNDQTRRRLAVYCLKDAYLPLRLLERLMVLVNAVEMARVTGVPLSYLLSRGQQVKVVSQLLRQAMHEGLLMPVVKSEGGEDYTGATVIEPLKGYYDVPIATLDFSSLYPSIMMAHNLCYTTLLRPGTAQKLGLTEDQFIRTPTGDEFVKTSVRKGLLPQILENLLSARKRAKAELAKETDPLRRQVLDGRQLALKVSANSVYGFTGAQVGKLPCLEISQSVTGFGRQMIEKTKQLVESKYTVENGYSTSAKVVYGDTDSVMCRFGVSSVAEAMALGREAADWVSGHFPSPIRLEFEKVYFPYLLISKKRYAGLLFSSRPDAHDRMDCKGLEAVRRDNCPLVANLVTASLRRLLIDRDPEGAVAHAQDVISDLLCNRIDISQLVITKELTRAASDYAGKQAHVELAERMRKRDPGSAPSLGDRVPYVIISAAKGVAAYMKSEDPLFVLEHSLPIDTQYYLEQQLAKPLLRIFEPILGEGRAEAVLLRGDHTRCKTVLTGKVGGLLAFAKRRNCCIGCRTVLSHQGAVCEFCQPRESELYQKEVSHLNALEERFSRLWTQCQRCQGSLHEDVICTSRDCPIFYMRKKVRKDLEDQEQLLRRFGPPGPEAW
inactive: [1] 0.025 | filanesib -0.038 | zotarolimus 0.007 | idasanutlin 0.024 | alisertib -0.042 | [2] -0.006 | gefitinib 0.007 | [3] 0.047 | lapatinib 0.01 | pictilisib 0 | [4] 0.019 | crizotinib -0.042 | [5] 0.041 | [6] -0.025 | duvelisib 0.004 | gandotinib 0.036 | tozasertib 0.016 | [7] 0.046 | doramapimod -0.018 | ispinesib -0.01

PDCD6IP (UniProt Q8WUM4)
Chain of UniProt Q8WUM4 (Q8WUM4 whole entry, looked up): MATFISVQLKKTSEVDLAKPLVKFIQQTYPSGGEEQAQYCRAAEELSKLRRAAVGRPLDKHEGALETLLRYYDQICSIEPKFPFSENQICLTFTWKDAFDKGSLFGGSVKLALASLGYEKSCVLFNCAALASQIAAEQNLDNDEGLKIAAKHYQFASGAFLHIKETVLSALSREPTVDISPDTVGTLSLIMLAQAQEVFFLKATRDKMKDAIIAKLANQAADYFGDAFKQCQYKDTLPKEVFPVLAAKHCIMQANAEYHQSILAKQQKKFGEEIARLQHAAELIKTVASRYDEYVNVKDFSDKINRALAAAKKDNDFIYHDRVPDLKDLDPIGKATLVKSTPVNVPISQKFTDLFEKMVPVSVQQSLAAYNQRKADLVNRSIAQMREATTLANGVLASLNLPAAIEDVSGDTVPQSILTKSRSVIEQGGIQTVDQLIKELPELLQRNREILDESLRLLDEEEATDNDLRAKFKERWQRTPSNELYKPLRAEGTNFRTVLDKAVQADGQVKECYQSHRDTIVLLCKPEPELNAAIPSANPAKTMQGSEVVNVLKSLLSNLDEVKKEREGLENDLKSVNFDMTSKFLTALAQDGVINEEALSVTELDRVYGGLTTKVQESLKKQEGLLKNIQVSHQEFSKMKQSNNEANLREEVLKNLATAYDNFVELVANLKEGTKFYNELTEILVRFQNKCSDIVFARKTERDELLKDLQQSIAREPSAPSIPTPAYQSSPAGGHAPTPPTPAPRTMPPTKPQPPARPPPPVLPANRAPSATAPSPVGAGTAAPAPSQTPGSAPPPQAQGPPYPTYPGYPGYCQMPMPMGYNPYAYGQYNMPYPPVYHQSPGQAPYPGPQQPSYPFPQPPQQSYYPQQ
inactive: [1] 0.105 | filanesib -0.022 | zotarolimus 0.079 | idasanutlin -0.018 | alisertib 0.045 | [2] 0.022 | gefitinib 0.06 | [3] -0.118 | lapatinib -0.04 | pictilisib 0.009 | [4] 0.078 | crizotinib -0.177 | [5] 0.067 | [6] 0.077 | duvelisib 0.026 | gandotinib -0.117 | tozasertib 0.085 | [7] 0.17 | doramapimod -0.042 | ispinesib -0.14

PEX11B (UniProt O96011)
Chain of UniProt O96011 (O96011 whole entry, looked up, change not shown): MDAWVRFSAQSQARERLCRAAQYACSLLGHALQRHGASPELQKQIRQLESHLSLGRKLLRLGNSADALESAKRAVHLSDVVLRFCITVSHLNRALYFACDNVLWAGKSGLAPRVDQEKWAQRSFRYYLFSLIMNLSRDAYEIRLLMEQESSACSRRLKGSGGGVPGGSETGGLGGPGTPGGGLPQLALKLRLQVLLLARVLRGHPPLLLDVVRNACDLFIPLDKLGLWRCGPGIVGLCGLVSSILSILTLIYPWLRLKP
inactive: [1] 0.021 | filanesib -0.038 | zotarolimus -0.009 | idasanutlin -0.076 | alisertib -0.071 | [2] -0.063 | gefitinib -0.037 | [3] 0.019 | lapatinib 0.023 | pictilisib 0.004 | [4] -0.042 | crizotinib 0.02 | [5] 0.148 | [6] -0.012 | duvelisib 0.081 | gandotinib -0.073 | tozasertib 0.065 | [7] 0.014 | doramapimod 0.002 | ispinesib 0.07
